From PubChem BioAssay AID602156 (GNF / Scripps Winzeler lab, 2011)
The campaign covered roughly 5,700 compounds. About 280 (4.9%) were called active. No rule for the calls is given here. These entries were drawn from the full list.

assay: Plasmodium liver-stage growth inhibition, dose response, imaging, Malaria Box, P. yoelii, HepG2-A16-CD81EGFP (AID 602156); settings: P. yoelii liver stage in HepG2-A16-CD81EGFP

outcome, inactive:
CC(C)CC(NC(=O)C(=Cc1ccco1)NC(=O)c1ccccc1)C(=O)OCc1ccccc1 (stereo unspecified), CC(C)CN1CCC(O)(c2ccc3oc(C(=O)Nc4ccc5c(c4)OCO5)cc3c2)CC1, c1ccc2c(NC3CCCC3)nc(Nc3ccc4c(c3)OCO4)nc2c1, Clc1cccc(CSc2nc(Nc3ccc4c(c3)OCO4)c3ccccc3n2)c1, O=C(Nc1ccc2c(c1)OCO2)c1cc2cc(C3(O)CCN(CCCc4ccccc4)CC3)ccc2o1, O=C(CSc1nc2ccccc2[nH]1)Nc1ccc2c(c1)OCO2, CC(C)(C)C1=NN(CC(=O)Nc2ccc3c(c2)OCO3)C(=O)c2cc3ccccc3n2C1, CCCc1ccc(OCCNC(=O)CCNC(=O)Nc2cccc(Cl)c2)cc1, CC(C)CNC(=O)c1ccc(OC2CCN(CC3CCCCC3)CC2)c(Cl)c1, CC(C)CN(CC(=O)Nc1cc(C(C)(C)C)nn1-c1ccccc1)C(=O)c1cc(Cl)cc(Cl)c1, O=C(Nc1ccc(-n2cnnn2)cc1)C1CCN(Cc2ccc(OC(F)F)cc2)CC1, CCC(C)OC(=O)C1=C(C)NC2=C(C(=O)CC(c3ccc(Cl)cc3)C2)C1c1ccccc1F (stereo unspecified), N#Cc1cc(Oc2ccc(-c3cnc4ccccc4n3)cc2)nc2ccccc12, COc1ccc(C2C(C(=O)Nc3cccc(OC)c3)c3ccccc3C(=O)N2C2CCCCC2)cc1 (stereo unspecified), CC[n+]1c(C=CC=C2N(C)c3ccccc3C2(C)C)n(-c2ccccc2)c2ccccc21, COc1ccc(NC(=O)NCc2cccn2Cc2ccc(F)cc2)cc1OC, Cn1nc(C(=O)N2CCCCCC2)c2c1CCC(NCC(C)(C)N1CCOCC1)C2 (stereo unspecified), C=C(Cl)CSc1nnc(CCNC(=O)c2ccc(C)cc2)n1-c1ccc(F)cc1, CCCc1nc2ccc(NC(=O)NCC)cc2c(=O)n1Cc1ccc(-c2ccccc2)cc1, CCc1nc2ccc(NC(=O)c3ccncc3)cc2c(=O)n1Cc1cccc(OC)c1, COc1cc(OC)cc(C(=O)N(CCCC(C)Nc2cc(OC)cc3cccnc23)Cc2ccc(Cl)cc2)c1 (stereo unspecified), COc1cc(C(=O)C=CNc2ccc(N(C)C)cc2)cc(OC)c1OC, CCC(Cc1cnc2nc(N)nc(N)c2n1)c1ccc(C(=O)N[C@@H](CCC(=O)O)C(=O)O)cc1 (stereo partly specified), CCCCCCc1cc2cc(-c3nc4ccccc4[nH]3)c(=Nc3ccccc3C)oc2cc1O, CC(C)(C)c1nn(-c2ccc(Cl)cc2)c2[nH]c(=O)c(CNCc3ccccc3)cc12, c1ccc2c(NCCNc3c4ccccc4nc4ccccc34)c3ccccc3nc2c1
